Source: PubChem
CHOP inh: inhibitors of CHOP promoter induction, primary screen, cell-based, unfolded protein response, luciferase reporter | inhibition, % at 10 µM | 3.8% of 220,000 active | AID 2732, 2010 | CHO-K1 CHOP-promoter luciferase, tunicamycin-induced, 15-18 h;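 active means compounds that reduced the stress-induced luciferase reporter signal by more than about 70% of percent inhibition, limit read from the data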;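 further: 0% = tunicamycin plus vehicle and 100% = wells without tunicamycin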
Lmaj promast: Leishmania major promastigote growth inhibition, primary screen | Leishmania major promastigotes, resazurin fluorescence viability | inhibition, % at 10 µM | 9% of 200,000 active | AID 1063, 2008; in the data active means inhibition above about 50%;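 further: promastigotes grown with compound for 44 hours at 28 °C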
WT yeast gro inh: growth inhibition of WT strain, primary screen, mitochondrial fusion inhibitor project, WT and mutant strains, chemical genetic; inhibition, % at 10 µM; AID 1362, 2008; 2.1% of 190,000 active; mitochondrial fusion phenotypic screen; in the data active means inhibition above about 58%; tested in S. cerevisiae
RAM inhibit: inhibitors of the yeast RAM network, primary screen, dse1pr::URA3 reporter, 5-FOA selection; AID 868, 2007; 1.8% of 190,000 active; inhibition, % at 50 µM; S. cerevisiae dse1pr::URA3 reporter, 5-FOA growth OD615, 2 d; analog-sensitive cbk1-as2 kinase mutant strain;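 active means inhibition above a set limit, 3 SD over mean compound inhibition, cut at about 8.4% in these data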;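 further: 0% = DMSO-only wells with no growth and 100% = 10 µM 1-NA-PP1 full growth; inhibition rescues growth on 5-FOA so higher OD means more RAM inhibition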
An asterisk follows results filed as active; . = not tested or not shown. The list is not random: actives were taken first. Their share in the collection is about 13%.

SMILES	CHOP inh	Lmaj promast	WT yeast gro inh	RAM inhibit
CCCCn1c(N)c(C(=O)OCC2CCCO2)c2nc3ccccc3nc21 (stereo not drawn)	16.9	99.8*	5.3	0.8
O=C(CN1CC=C(c2ccccc2)CC1)Nc1c(Cl)cccc1Cl	8.7	5.1	-30.8	0.5
CSc1ccc(C(=O)C2CCCN(CCCn3cccn3)C2)cc1 (stereo not drawn)	26.6	85.7*	1.1	1.1
CC(C)NC(C)C(=O)C12CC3CC(CC(C3)C1)C2 (stereo not drawn)	7.2	-0.5	-3.5	-0.3
COC(=O)Nc1ccc(N=C(N)N[N+](=O)[O-])cc1	11.1	-5.3	-23.1	0.7
COc1ccc2cc(C(=O)C3CCCN(C4CCOCC4)C3)ccc2c1 (stereo not drawn)	29.8	99.2*	4.7	1.0
CN1C(=O)C(=Cc2ccccc2OCc2ccccc2Cl)C(=O)N(C)C1=O	-0.9	66.3*	-22.1	-1.1
C=C(CO)CC1CC(O)[C@]2(C)OC3CC4OC5C[C@]6(C)O[C@]7(C)CCC8OC9C[C@]%10(C)OC%11C(C)=CC(=O)OC%11CC%10OC9C[C@@H](C)C8OC7CC6O[C@]5(C)C/C=C\C4OC3CC2O1 (stereo partly drawn)	40.6	55.6*	11.4	1.6
CCCCc1nc(N2CCNCC2)c(C#N)c2c1CSC(C)(C)C2	24.1	97.2*	0.7	0.1
COc1ccc(C(=O)N2CCCC2=O)cc1	16.0	-6.3	-3.4	0.8
COc1ccc(-n2nc(C(F)(F)F)cc2-c2ccc(Cl)cc2)cc1	-8.0	.	.	.
O=C(c1ccc(Cl)cc1)C1CCCN(C2CCSCC2)C1 (stereo not drawn)	26.1	91.2*	-5.9	0.4
CCCCn1c(N)c(C(=O)OCCOC)c2nc3ccccc3nc21	-9.0	.	.	.
Cc1nn(Cc2ccccc2)c(Cl)c1C(=O)OCC(=O)N1CCCC1	5.8	-4.9	-1.2	0.0
CSc1ccc(C(=O)C2CCCN(C)C2)cc1 (stereo not drawn)	9.0	72.3*	4.8	1.6
C[C@H](Cc1ccc2c(c1)OC(C(=O)O)(C(=O)O)O2)NC[C@H](O)c1cccc(Cl)c1	-11.0	.	.	.
O=c1c2ccccc2nc(-c2cccs2)n1-c1ccccc1	51.5	0.7	-4.6	2.5
CCSc1cc(C2C(C#N)=C(N)Oc3n[nH]c(C)c32)c(C)o1 (stereo not drawn)	18.1	94.0*	2.7	0.2
CC(C)OC(=O)c1c(N)n(CC2CCCO2)c2nc3ccccc3nc12 (stereo not drawn)	2.2	52.4*	1.0	2.3
O=C(O)[C@H]1NC[C@H]2C[C@H]21	4.9	-1.1	14.4	3.1
CN1C(=O)C(=Cc2ccccc2OCc2ccc(C(=O)O)cc2)C(=O)N(C)C1=O	1.7	-8.7	-16.1	0.9
O=c1[nH]c(=S)n(C2CC2)c(O)c1C=Nc1cccc(C(F)(F)F)c1	95.0*	-7.0	-10.6	2.5
COc1ccccc1OP(=O)(Nc1cccnc1)Oc1ccccc1OC	28.9	10.1	-2.3	1.7
CN(N)N=Nc1nc2c([nH]1)c(=O)n(C)c(=O)n2C	1.4	.	.	.
CSc1ccc(C(=O)C2CCCN(Cc3cnc(SC)nc3)C2)cc1 (stereo not drawn)	-5.1	93.7*	33.8	3.0
SMILES	CHOP inh	Lmaj promast	WT yeast gro inh	RAM inhibit
COc1ccccc1N1CCN(Cc2cnc(-c3ccccc3)[nH]2)CC1	11.4	.	.	.
C(#CCN1CCCCC1)COCc1ccccc1	15.9	89.5*	2.4	-1.8
Cc1cnn(C2CCN(C)CC2)c1N	15.0	-2.4	14.9	0.1
CN1CCC(O)(c2ccccc2)C(C(=O)c2ccccc2)C1 (stereo not drawn)	8.2	49.5	7.9	0.0
CN(C)c1ccc(NC(=O)CN2C(=O)CN=C(c3ccccc3)c3ccccc32)cc1	.	-0.2	5.1	2.1
COc1cc2c(cc1OC)-c1c(OC)c(OC)cc3c1C(C2)N(C)CC3 (stereo not drawn)	-30.2	2.0	-1.5	-0.7
Cn1c(O)c(/C=N/c2ncccn2)c(=O)n(C)c1=O	-15.5	78.0*	18.3	0.4
COc1ccc(OCC#CCN2CCCCCC2)cc1	8.5	85.4*	-2.0	0.9
COc1ccc2c(c1)C13CCCCC1C(C2)N(C)CC3 (stereo not drawn)	-7.5	.	.	.
CCN1CCC(O)(c2ccccc2)C(C(=O)c2ccccc2)C1 (stereo not drawn)	.	80.3*	.	.
CC/C(=N\Nc1ccccc1)c1c(O)n(C)c(=O)n(C)c1=O	1.4	61.1*	22.7	-0.6
OC(COCc1ccc(Cl)cc1)CN1CC=C(c2ccccc2)CC1 (stereo not drawn)	46.9	88.0*	50.6	-0.3
FC(F)(F)c1cccc(-n2nnnc2C2(N3CCOCC3)CCCCC2)c1	2.1	83.7*	-4.1	2.4
COc1cc2c(cc1OC)-c1c3c(cc4c1[C@@H](C2)N(C)CC4)OCO3	22.9	97.5*	-2.5	1.2
C=CCN1C(=O)/C(=C/c2ccc(N3CCOCC3)o2)C(=O)NC1=S	-51.9	3.3	2.3	1.3
Cc1cc(C=O)c(C)n1C1CC1	-2.6	-2.6	4.3	1.2
CCCCCSc1cc(OC)c(CCNC)cc1OC	17.2	100.3*	5.5	3.5
Oc1ccc(/C=N/NP(=S)(c2ccccc2)c2ccccc2)c(O)c1O	0.8	-17.4	28.8	1.6
Nc1c(C(=O)OC2CCCCC2)c2nc3ccccc3nc2n1CC1CCCO1 (stereo not drawn)	.	81.0*	20.5	-0.8
COc1ccc(CCNCc2ccc(SC)cc2)cc1	16.7	62.7*	-8.7	-0.1
COc1ccc(CCNCc2cccc(C(F)(F)F)c2)cc1OC	-2.6	7.6	-2.1	-1.1
O=C(CCN1CCOCC1)NCC(=O)Nc1ccc(Br)cc1C(=O)c1ccccc1	23.0	-3.3	-2.3	0.2
O=C(O)CCn1cc(C=C2C(=O)NC(=S)NC2=O)c(-c2ccccc2)n1	4.7	-2.8	-6.8	1.4
CC(C)CCOC(=O)c1c(N)n(CC2CCCO2)c2nc3ccccc3nc12 (stereo not drawn)	-3.3	99.7*	4.4	0.9
CCc1nnc(NS(=O)(=O)c2ccc(N=Cc3c(O)n(-c4ccc(Cl)cc4)c(=O)[nH]c3=O)cc2)s1	18.1	-7.7	-13.5	0.6
SMILES	CHOP inh	Lmaj promast	WT yeast gro inh	RAM inhibit
CC12CCC3C(CC=C4CC(O)CCC43C)C1C/C(=C\c1ccccc1F)C2=O (stereo not drawn)	24.3	0.5	65.0*	3.6
Cc1nn(C)cc1/C=C1/CC2C3CC=C4CC(O)CCC4(C)C3CCC2(C)C1=O (stereo not drawn)	.	5.2	.	.
Cc1cccn2c(=O)c3c(nc12)N1CCCCC1C1(C3)C(=O)N(C)C(=O)N(C)C1=O (stereo not drawn)	1.8	.	.	.
CN1CCC(OC(=O)C2c3ccccc3Oc3ccccc32)CC1	7.5	85.7*	2.6	2.8
Cc1ccsc1C(=O)C1CCCN(Cc2c(C)nn(C(C)C)c2C)C1 (stereo not drawn)	17.2	10.8	16.7	0.5
NC1=NC(=O)C(c2ccccc2)O1 (stereo not drawn)	2.0	.	-13.1	.
COc1ccc(CCNCc2ccc(F)cc2)cc1OC	2.5	50.2*	13.4	-1.1
